Measured values reported in the supplement of paper PMC3484114.
± gives the standard deviation.

What follows are compounds tested on OVCAR-3-derived ovarian cancer stem-like cells (spheroids) (assay: cell growth relative to untreated control; higher = more growth (less inhibition)). Conditions: 2.29 µM; 96 h.
In short: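 Stem-like cells derived from OVCAR-3 spheroids were dissociated with trypsin and seeded at 50,000 cells/mL in stem cell medium in ultra-low attachment 96-well plates, then preincubated for 24 h. Each compound was added at 2.29 uM to 4 replicate wells and left for 96 h at 37°C, 5% CO2. Viability came from TOX8 resazurin fluorescence (ex 560/em 590 nm) read after 4 h. Percent growth was expressed relative to untreated wells, after blank subtraction and removal of outliers by the Grubbs test.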

SMILES | cell growth [%]
Cc1c2ccncc2c(C)c2c1sc1ccccc12 | 120 ± 13
Cc1cccc(Cl)c1NC(=O)/C=C/c1ccccc1 | 102 ± 14
CN1CCN(CN2C(=O)C3C4C=CC(C3C2=O)C2C3C(=O)N(CN5CCN(C)CC5)C(=O)C3C42)CC1 (stereo not given) | 91.4 ± 32
O=C1OC(c2ccco2)=N/C1=C\c1ccc(Cl)c(Cl)c1 | 17.7 ± 5
CC(C)=CCC(OC(=O)C=C(C)C)C1=CC(=O)c2c(O)ccc(O)c2C1=O (stereo not given) | 35 ± 16
Cc1ccc([S+](c2ccccc2)c2cc(C)ccc2C)cc1.O=C(OC(C(=O)[O-])C(OC(=O)c1ccccc1)C(=O)O)c1ccccc1 (stereo not given) | 43.6 ± 5.1
Cc1ccc(NC(=O)/C=C/c2ccccc2)c(C)c1 | 77.2 ± 16
COC(=O)c1ccccc1NC(=O)C(=O)CC(=O)c1ccccc1NC1=CC(=O)C(=O)c2ccccc21 | 65.5 ± 12
c1ccc(-c2cccc(-c3ccccn3)n2)nc1 | 79.9 ± 17
NC(=O)C#CC(N)=O | 55.9 ± 13
CC[C@@]1(O)C[C@H](O[C@H]2C[C@H](N(C)C)[C@H](O[C@H]3C[C@H](O)[C@H](O[C@H]4CCC(=O)[C@H](C)O4)[C@H](C)O3)[C@H](C)O2)c2c(cc3c(c2O)C(=O)c2c(O)cccc2C3=O)[C@@H]1C(=O)OC | 48.2 ± 42
CC1C(Oc2c(-c3ccc(O)c(O)c3)oc3c(O)cc(O)cc3c2=O)OC(O)C(O)C1O (stereo not given) | 77.6 ± 18
CCCCn1c2c(n(CCCC)c1=S)-c1c(n(CCCC)c(=S)n1CCCC)SSSS2 | 27.2 ± 5.8
O=C(N=Nc1c(O)[nH]c2c(Cl)cc(Cl)cc12)c1ccccc1O | 93.1 ± 22
O=C(C[n+]1ccc2ccccc2c1)c1ccc2ccc3ccccc3c2c1 | 95.1 ± 31
